Sampled rows, rich in hits. Any-hit rate of the full collection: about 7.3%.
VP16 counter – inhibits Gal4-VP16 luciferase reporter, ROR gamma counter-screen | Drosophila S2 Gal4-VP16 UAS-luciferase, luminescence, 20 h | Potency, µM (doses to about 53.6 µM), for inactives: at the highest dose activity, negative = inhibition, hits mostly inhibitors | 310,000 compounds, 3.5% hits;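 further: Gal4-VP16 expression switched on by copper sulfate through the metallothionein promoter; nearly all actives have a fitted effect of over 50% in size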
RORgamma inh – inhibitors of mouse ROR gamma transcriptional activity; Potency, µM (doses to about 53.6 µM), without a hit: at the top dose activity change, negative = inhibition, actives largely listed as inhibitors; 310,000 compounds, 5.4% hits; P51450; AID 2551; Drosophila S2 Gal4-RORgamma UAS-luciferase reporter, 20 h; further: nearly all actives have a fitted effect of over 60% in size
Target sequence (P51450 whole entry, looked up, the tested form may be a part): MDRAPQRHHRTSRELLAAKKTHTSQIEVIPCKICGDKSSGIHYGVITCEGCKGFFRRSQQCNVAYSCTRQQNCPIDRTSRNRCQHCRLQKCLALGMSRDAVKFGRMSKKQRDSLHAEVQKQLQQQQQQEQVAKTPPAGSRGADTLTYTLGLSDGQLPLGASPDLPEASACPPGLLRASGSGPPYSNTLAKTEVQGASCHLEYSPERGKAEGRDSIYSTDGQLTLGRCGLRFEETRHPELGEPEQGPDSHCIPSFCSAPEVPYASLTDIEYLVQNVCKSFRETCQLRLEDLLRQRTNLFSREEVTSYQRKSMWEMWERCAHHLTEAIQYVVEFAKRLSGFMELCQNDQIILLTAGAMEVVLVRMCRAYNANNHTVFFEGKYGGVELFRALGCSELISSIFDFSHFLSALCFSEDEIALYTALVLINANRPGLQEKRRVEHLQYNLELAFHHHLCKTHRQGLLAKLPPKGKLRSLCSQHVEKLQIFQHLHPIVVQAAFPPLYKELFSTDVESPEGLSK
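ROR gamma transcriptional activity was tracked as Gal4-UAS luciferase output in stably transfected Drosophila Schneider cells, with compound added 1 hr before 700 uM copper sulfate induction and a 20 hr ambient-temperature incubation.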
Tau fibril FP – tau fibrillization inhibition (FP); P10636; K18 P301L tau heparin fibrillization, Alexa594 FP, 6 h; Potency, µM (top dose mostly 57.7 µM), without a hit: top-dose activity, negative = inhibition, usual class: inhibitors; 280,000 compounds, 0.39% hits; further: nearly all actives have a fitted effect of over 55% in size
Target sequence (P10636 561-689 P618L limits assumed): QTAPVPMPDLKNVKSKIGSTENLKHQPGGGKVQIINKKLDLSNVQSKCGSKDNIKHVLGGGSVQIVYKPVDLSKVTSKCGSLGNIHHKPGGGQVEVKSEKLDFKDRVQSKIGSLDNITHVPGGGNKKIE
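Heparin (20 uM) drove fibril formation of recombinant tau K18 P301L, 15 uM unlabeled with 0.24 uM Alexa 594 label, for 6 hr at 37 C in 100 mM sodium acetate pH 7. Fluorescence polarization (555/632 nm) read 1 hr after 30 uM ThT.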
Tau fluor cs – counter-screen for tau fibril formation inhibitors | tau K18 P301L Alexa594 fluorescence, heparin fibrillization | Potency, µM (highest dose often 57.7 µM), without a hit: at the top dose activity change, negative = decrease | 280,000 compounds, 0.93% hits; further: nearly all actives have a fitted effect of over 55% in size
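Human tau K18 P301L (15 uM unlabeled, 0.24 uM Alexa 594-labeled) in 100 mM sodium acetate pH 7 with 20 uM heparin, 6 hr at 37 C. ThT 30 uM added, 1 hr ambient; Alexa 594 FP and total fluorescence read at 555/632 nm.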
Tau fibril ThT – blocks human tau fibril formation measured by thioflavin T; recombinant tau K18 P301L (four-repeat tau fragment), heparin-induced fibrillization, ThT fluorescence; Potency, µM (titrated, usually from 57.4 µM), inactives show at the top dose activity, negative = inhibition, most hits filed as inhibitors; 270,000 compounds, 2.1% hits; further: nearly all actives have a fitted effect of over 55% in size
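Heparin-induced fibrillization of the P301L-mutant K18 repeat-domain fragment of human tau was followed by ThT binding in quantitative high-throughput format.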
Active calls of the source: *; ? = inconclusive; nt = no result given; [ ] = another dose, or the depositor's remark. The call rests on the fitted dose curve; in most records, active means well fitted curve in the direction sought with a large enough effect; inconclusive means small, poorly fitted or top-dose-only effect, or another doubt; inactive means no such curve, though single readings can be large; an effect the other way counts as inactive or inconclusive. On the % scale 0 is the no-effect control and ±100 the full control effect; potency means the concentration at half of the fitted maximal effect.

SMILES | VP16 counter | RORgamma inh | Tau fibril FP | Tau fluor cs | Tau fibril ThT
CC1CCN(S(=O)(=O)N2CCN(C(=O)c3ccc4c(c3)OCO4)CC2)CC1 | -3% | 11% | nt | nt | nt
CN1CCN(C(=O)c2ccc3c(=O)n(Cc4ccc(Cl)cc4)c(=S)[nH]c3c2)CC1 | ? | 7.1µM* | -3% | -18% | -5%
O=C(NCCc1csc(-c2ccc(F)cc2)n1)c1c(F)cccc1Cl | nt | nt | 6% | -13% | -15%
O=C(CC1N=C2c3ccccc3N=C(SCC(=O)Nc3cccc(Cl)c3)N2C1=O)NCc1cccs1 (configuration not stated) | nt | nt | -1% | ? | -18%
CN(/N=C/c1cc([N+](=O)[O-])ccc1O)c1ccccc1 | 18% | 25% | 1% | -20% | ?
Cc1ccc(CNC(=O)C2CCN(S(=O)(=O)c3ccc4[nH]c(=O)ccc4c3)CC2)cc1 | nt | nt | ? | -7% | 2%
Cc1ccsc1/C=N/NC(=O)c1ccc(Cn2cc(Br)cn2)o1 | ? | 13µM* | ? | -3% | -8%
O=C(/C(=C/O)N=Nc1ccc(Cl)cc1)c1ccncc1 | -11% | 21% | -8% | -27% | 20µM*
CCOc1cccc(C(=O)N(Cc2ccc(CC)cc2)C2CCS(=O)(=O)C2)c1 (configuration not stated) | nt | nt | -1% | -9% | -6%
Cc1nc2nc(NCc3ccccc3Cl)[nH]n2c(=O)c1Cc1ccccc1 | nt | nt | -12% | -10% | -7%
O=C(NNC1=Nc2ccccc2SC1)c1ccc(Cl)cc1 | 5.6µM* | 1.1µM* | 13% | -24% | nt
CC(=O)OC[C@@H]1O[C@H](CCO/N=C(\C)CCN2CCc3nc(-c4ccccc4)c(-c4ccccc4)cc3C2)C=C[C@@H]1OC(C)=O | 5%[10 µM] | -9%[10 µM] | -4%[11.6 µM] | -4%[11.6 µM] | -10%[11.5 µM]
CC(/C=N/n1c(COc2ccccc2)n[nH]c1=S)=C\c1ccccc1 | ? | 2.5µM* | 8% | ? | ?
C=CCNC(=O)NC(=S)c1ccccc1 | ? | 13µM* | 18% | 9% | 5%
COc1cccc(/C=C/c2nc(C#N)c(NCC(C)C)o2)c1 | 3% | ? | nt | nt | nt
CC(=O)OC1COC(n2c(O)c(N=NC(N)=S)c3ccccc32)C(OC(C)=O)C1OC(C)=O (configuration not stated) | 10µM* | 6.3µM* | nt | nt | nt
O=S(=O)(NCc1ccc(Cl)cc1)c1ccc2[nH]c3c(c2c1)CCCC3 | nt | nt | 2% | 13µM*[quencher] | -10%
NNC(=O)Nc1cccc(C(F)(F)F)c1 | 1% | 20% | -2% | -8% | -13%
Cc1ccc(N2C(=O)CC(Sc3cccs3)C2=O)cc1 (configuration not stated) | 7.9µM* | 11µM* | -12% | -12% | ?
COc1cccc(C(=O)Nc2cc(C)nn2-c2ccccc2)c1OC | -14% | -18% | nt | nt | nt
Cc1cn2c(=O)cc(COc3ccc(Cl)cc3)nc2s1 | nt | nt | -4% | -8% | ?
CC(=O)N1CC(=O)N=C1SCC(=O)Nc1nc(-c2ccccc2)c(-c2ccccc2)s1 | 7.9µM* | 7.1µM* | ? | -25% | ?
COC(=O)c1ccc(NC(=S)NC2CC2)cc1 | 27% | ? | 2% | -7% | -6%
CC(=O)c1ccc2c(c1)C1C=CCC1C(c1ccncc1)N2 (configuration not stated) | 8% | -21% | ? | ? | 14µM*
C=CCn1c(-c2ccc(OC)cc2)nc2ccccc21 | 0% | ? | -2% | -10% | ?
SMILES | VP16 counter | RORgamma inh | Tau fibril FP | Tau fluor cs | Tau fibril ThT
Cc1cc(C)n(C(C)CC(=O)Nc2ccc(Cl)cc2C)n1 (configuration not stated) | nt | nt | 2% | -1% | 4%
CC(C)(C)c1cc[n+](C2=C([O-])c3ccccc3C(=O)/C2=N\S(=O)(=O)c2ccccc2)cc1 | 6.3µM* | 5.6µM* | ? | ? | 16µM*
Cc1cc(Sc2nc(N)ncc2[N+](=O)[O-])ncn1 | ? | 0.79µM* | 3% | ? | ?
Cc1cc(NC(=O)COc2ccccc2)cc(-c2nc3ccccc3o2)c1O | nt | nt | 2% | -4% | 0%
O=C(c1ccc2c(=O)n(Cc3ccccc3Cl)c(=S)[nH]c2c1)N1CCCC1 | ? | 11µM* | nt | nt | nt
COC(=O)c1ccc(C(=O)OC)c(NC(=O)c2cnn3c(C(F)F)cc(-c4ccc(C)cc4)nc23)c1 | nt | nt | -8% | -7% | -6%
CCCCC(CC)COCC1CO1 (configuration not stated) | -16% | -1% | nt | nt | nt
C[C@H]1C[C@@H]2[C@H]3CCC4=CC(=O)C=C[C@@]4(C)[C@@]3(Cl)[C@@H](O)C[C@]2(C)[C@]1(OC(=O)c1ccco1)C(=O)CCl | -22%[17 µM] | ? | nt | nt | nt
O=C1CC(c2ccccc2)Cc2[nH]c(=O)c(C(=O)Nc3cccc(F)c3)cc21 (configuration not stated) | nt | nt | -4% | 12% | 10%
CCC1=NN2C(=N)/C(=C\c3cccn3-c3cccc(Cl)c3)C(=O)N=C2S1 | 7% | 11µM* | 1% | -11% | ?
CNC(=S)/N=C(\Nc1ccc(C)cc1)c1ccccc1 | 16µM* | 2.5µM* | 4% | -5% | nt
CCC1CC=CC2C1C(=O)N(Cc1ccccc1)C2c1cc(C)ccc1F (configuration not stated) | -23% | ? | nt | nt | nt
Cc1cccc(-n2c(O)c(C=Nc3cc(O)ccc3C)c3ccccc3c2=O)n1 | -15% | 11µM* | ? | -17% | 1%
CCSc1nnc(NC(=O)C(CC)(C(F)(F)F)C(F)(F)F)s1 | 16µM* | 10µM* | 0% | -5% | -13%
O=S(=O)(c1ccc2nc(Nc3ccc(F)cc3)ccc2c1)N1CCCC1 | nt | nt | -14% | ? | ?
CCc1cc2c(nc1CC)CCN(CC/C(C)=N/OC[C@@H](O)COCc1ccco1)C2 | -9%[10 µM] | -10%[10 µM] | -3%[11.6 µM] | -7%[11.6 µM] | -2%[11.5 µM]
O=C1CSC(=Nc2ccccc2)N1Cc1ccccc1 | 0% | -14% | 7% | -7% | -5%
O=C(Nc1nc(-c2ccccc2)cs1)c1cccs1 | -56% | ? | -9% | -17% | -3%
Nc1nn2c(-c3ccccc3)cc(=O)[nH]c2c1N=Nc1ccc(O)cc1 | 11%[10 µM] | 0% | 3% | 5% | 4%
O=c1c2cccnc2[nH]c(=S)n1CCCN1CCN(c2ccccc2F)CC1 | -8% | 2.2µM* | -5% | -5% | -8%
C/C(=N/NC(=O)c1ccc2c(c1)OCO2)c1ccc(Br)s1 | ? | 2.8µM* | -2% | 1% | -12%
CC(C)C[C@@H](CC(=O)N[C@@H](CCC(=O)O)CC(=O)O)NC(=O)[C@@H]1CCCC[C@H]1NC(=O)C[C@H](CCCN)NC(=O)C[C@H](Cc1ccccc1)NC(=O)[C@@H]1CNCC[C@H]1N | 2% | 6% | -3% | -3% | -3%
Cc1noc2ncnc(Sc3ccc(Br)cc3)c12 | 11µM* | 4µM* | ? | -11% | ?
COc1ccc(C(=O)COC(=O)c2ccccc2NS(=O)(=O)c2ccc(O)c([N+](=O)[O-])c2)cc1 | -12% | 39% | 10% | -30% | 16µM*
